# High-throughput results as filed in PubChem.
# uPA surface inh: inhibitors of cell surface uPA generation; cell surface uPA generation assay, qHTS; Potency, µM (doses to about 38.3 µM), for inactives: top-dose activity change, negative = inhibition, hits mostly inhibitors; actives 0.31% (n = 330,000); active = well fitted inhibition curve with a large enough effect; inconclusive = small, poorly fitted or top-dose-only effect; inactive = no such curve, though single readings can be large or run the other way; tested in mouse RAW 264.7 cells; also: potency is read from the fitted curve at half-maximal effect; nearly all actives have a fitted effect of over 55% in size
# HT1080 IDH1KD tx: HT-1080 IDH1 knockdown cell toxicity (counter line) | actives 2% (n = 360,000) | HT-1080 IDH1 knockdown viability, ATP luminescence, 48 h | Potency, µM (highest dose often 46.1 µM), for inactives: at the top dose activity, negative = toxicity, usual class: cytotoxic;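 also: potency is read from the fitted curve at half-maximal effect; 0% = DMSO wells and -100% = cell-free medium wells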
#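 % activity derives from luminescence (CellTiter-Glo), normalised to DMSO and no-cell wells. HT-1080-IDH1KD cells, 750/well, had 48 h compound exposure at 37 °C.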
# DT40 TDP1 no CPT: qHTS for Inhibitors of human tyrosyl-DNA phosphodiesterase 1 (TDP1): qHTS in cells in absence of CPT; DT40 Tdp1-/- hTDP1 cells, no CPT, ATP luminescence, 48 h; Potency, µM (highest dose often 46.2 µM), for inactives: at the top dose activity change, negative = growth inhibition, most hits filed as inhibitors; actives 15% (n = 420,000); AID 686978, 2013; also: potency is read from the fitted curve at half-maximal effect; nearly all actives have a fitted effect of over 55% in size
#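 DT40 Tdp1-/-;hTDP1 cells, no CPT (DMSO vehicle only), 400 cells/well; compounds pin-transferred; ≥48 hr, 37 °C; CellTiter-Glo 30 min RT dark, luminescence read.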
# DT40 TDP1 CPT: DT40-hTDP1 cell growth loss with CPT | chicken DT40 Tdp1-/-;hTDP1 cells + 20 nM CPT, ATP luminescence, 48 h | Potency, µM (top dose mostly 46.2 µM), without a hit: at the top dose activity change, negative = growth inhibition, usual class: inhibitors | actives 12% (n = 420,000); also: potency is read from the fitted curve at half-maximal effect; nearly all actives have a fitted effect of over 55% in size
#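 Chicken DT40 Tdp1-/- cells stably complemented with human TDP1 were seeded at 400 cells/well in medium containing 20 nM camptothecin, exposed to pin-transferred compounds, and grown at 37 °C for at least 48 hr. Viability was read as ATP luminescence.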
# HT1080NT lethal: kills 2HG-producing HT-1080-NT fibrosarcoma cells; HT-1080-NT fibrosarcoma viability, CellTiter-Glo ATP luminescence, 48 h; Potency, µM (top dose mostly 46.1 µM), for the others: at the top dose activity, negative = less viability, most hits filed as cytotoxic; actives 1.6% (n = 360,000); AID 686970;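 also: NT is the 2HG producing partner of a matched IDH1 knockdown line; potency is read from the fitted curve at half-maximal effect; 0% = DMSO-treated cells and -100% = media-only wells without cells; nearly all actives have a fitted effect of over 55% in size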
#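 Toxicity toward the 2HG-producing NT line was scored as %Activity, normalised to DMSO and no-cell wells, from CellTiter-Glo luminescence after 48 hours' treatment.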
# IL1B secr inh: inflammasome signaling inhibition, IL-1 beta readout | THP-1 LPS/ATP IL-1B secretion, AlphaLISA, 16 h; active compounds read low | actives 4.7% (n = 360,000) | activity change, % at 57.5 µM; in the data active = activity change below about -50%; inconclusive = mostly about -30% to -49%
#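 THP-1 cells pretreated 1 hr with compounds (up to 57.5 uM final), then stimulated with LPS (250 ng/mL final) plus ATP (1.25 mM final); secreted IL-1B measured by AlphaLISA after 16 hr, decreased signal indicating inhibition.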
# Numbers without * were called inactive; ? = inconclusive; . = no result given. This is a sample that favours compounds with a hit; in the whole collection about 19% have one here. Unless noted, calls follow the shape of the dose curve; as a rule, active = well fitted curve in the direction sought with a large enough effect; inconclusive = small, poorly fitted or top-dose-only effect, or another doubt; inactive = no such curve, though single readings can be large; an effect the other way counts as inactive or inconclusive. Unless noted, % is scaled to controls: 0 for no effect and ±100 for the full control effect.
SMILES,uPA surface inh,HT1080 IDH1KD tx,DT40 TDP1 no CPT,DT40 TDP1 CPT,HT1080NT lethal,IL1B secr inh
CC(C)C[C@H]1CNC(=S)N1CC1CCCN1C[C@H](CC(C)C)N1C[C@H](CC(C)C)N(CCc2ccccc2)C1=S (stereo partly drawn),14%,-4%,5.8µM*,8.2µM*,-2%,16
COc1ccc(NC(=O)C2CCCCN2S(=O)(=O)c2ccccc2)cc1S(=O)(=O)N1CCOCC1 (stereo not drawn),-49%,1%,-6%,-29%,0%,-2
Cc1ccccc1NC(=O)C1CC(=O)N(c2ccc3c4c(cccc24)CC3)C1 (stereo not drawn),9%,0%,-23%,?,7%,-30
Cc1cc(-c2ccc(C(C)C)c(S(=O)(=O)N3CCC(C)CC3)c2)on1,10%,?,18µM*,26µM*,?,13
CNC(C)C(=O)NC(C(=O)NC(C)C(=O)Nc1cccc2ccccc12)C(C)C (stereo not drawn),.,11%,-1%,0%,8%,0
COCCN1CCN(Cc2nc(Cc3ccc(OC)c(OC)c3)no2)CC1,-3%,6%,15%,-14%,-4%,2
CN(C)CCN(C(=O)c1ccc2c(c1)OCCO2)c1nc2ccc(Cl)cc2s1,6%,?,?,?,-4%,-21
C=C1C=C(C(F)F)n2ncc(C(=O)NCCc3ccc(Cl)cc3)c2N1,.,.,?,13µM*,.,.
CC(NC(=O)C(Cc1ccccc1)=NO)c1ccccc1 (stereo not drawn),6%,0%,23µM*,21µM*,0%,-5
O=c1c2ccccc2nc(-c2ccco2)n1CCc1ccc(O)cc1,1%,-23%,5.8µM*,?,-28%,1
O=C1C=CC(=O)c2c(O)c(N3CCN(CCOCCO)CC3)c(Br)c(O)c21,-10%,5.8µM*,0.92µM*,0.65µM*,?,-117*
O=C1c2cccc([N+](=O)[O-])c2C(=O)N1CCO,-3%,16%,1%,2%,13%,10
COC(=O)c1sccc1S(=O)(=O)N(CC(=O)Nc1c(C)cccc1C)c1ccc(C)c(C)c1,.,.,-74%,16µM*,.,.
CCN(c1ccccc1)S(=O)(=O)c1ccc(C(=O)Nc2ccncc2)cc1,-2%,-21%,21µM*,23µM*,-8%,-15
Cc1ccc(OCC(=O)c2cc(C)n(-c3cc(C)on3)c2C)c([N+](=O)[O-])n1,-2%,-4%,?,10µM*,-6%,6
NC(=O)c1ccsc1NC(=O)CSc1nncs1,0%,3%,-7%,-9%,-10%,10
Nn1c(SCC(=O)NC2CCCC2)nnc1C(F)(F)F,.,-1%,-11%,-9%,1%,8
CC1(C(=O)Nc2ccc3c(c2)OCCO3)CCN1C(=O)c1ccccc1CCc1ccccc1 (stereo not drawn),.,0%,?,29µM*,10%,-24
Clc1ccc(-c2cc3nc(NCc4cccc(Cl)c4)ccn3n2)cc1,.,-22%,26µM*,?,-15%,18
CC(C)Oc1ccc(CNC(=O)CCCN2C(=O)C(c3ccccc3)Oc3cccnc32)cc1 (stereo not drawn),7%,7%,12%,-23%,5%,0
Cn1nc(C(F)(F)F)c2cc(C(=O)Nc3ccc(Cl)cc3)sc21,4%,-20%,?,?,-16%,?
COc1ccc(-c2cc3nc(C)n(N)c(=O)c3s2)cc1,0.71µM*,5.8µM*,5.8µM*,5.8µM*,4.1µM*,-15
Cc1nn(CC(=O)Nc2ccc(N3CCOCC3)cc2)c(C)c1Cl,16%,26%,1%,-3%,9%,12
Cc1ccc(Cl)cc1N1CCN(S(=O)(=O)c2ccc3c(c2)CCCN3C(=O)C2CCC2)CC1,.,.,?,-4%,.,.
Cc1ccc(-n2c(C)cc(C(=O)COC(=O)c3ccc[nH]c3=O)c2C)cc1,-6%,-2%,?,-18%,-3%,0
